Among all 63,000 compounds or so, about 1,100 (1.7%) were called active. Cut-off read from the data, not from the text of the source: active = cytotoxicity above about 50%; inactive = the rest. The entries come from a sample that favours actives as a whole. Results with a measured potency or affinity are listed apart.
test: HPDE-C7 pancreatic duct cell viability loss – fluorescence, HTS (AID 430); details: HPDE-C7 pancreatic duct cells viability, at 10 µM, hits give high values;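 note: cells exposed to compound for 48 hours before viability readout; 0% = vehicle and 100% = reference cytotoxic drug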

Row | SMILES | cytotoxicity
1 | COc1cccc(-n2c(CNC(=O)OC(C)(C)C)n[nH]c2=S)c1 | 2.9% (inactive)
2 | CCOC(=O)C1=C(N)n2c(s/c(=C\c3cccnc3)c2=O)=C(C(=O)OCC)C1c1cccnc1 (stereo unspecified) | -31.3% (inactive)
3 | CCOC(=O)CSc1nnc(-c2ccc(S(=O)(=O)N3CCC(C)CC3)cc2)o1 | 2% (inactive)
4 | COCC(=O)Nc1cc(OC)c(Cl)cc1OC | -1.4% (inactive)
5 | COc1cccc(OC)c1-c1nn2c(-c3ccccc3Cl)nnc2s1 | 19.8% (inactive)
6 | Cc1c(C#N)c(SCC(N)=O)nc2c1CCCC2 | -21% (inactive)
7 | CCn1c2ccccc2c2cc(N)ccc21 | 15.8% (inactive)
8 | COc1ccc(NC2c3ccccc3C(=O)N2Cc2ccco2)cc1OC (stereo unspecified) | 17.8% (inactive)
9 | C=C(C)COc1ccc(-c2nc(N)ncc2Oc2ccccc2OC)c(O)c1 | 0.9% (inactive)
10 | Cc1cccnc1NCC(O)COc1ccccc1 (stereo unspecified) | -2.3% (inactive)
11 | Clc1ccc(OCc2nc(-c3ccccn3)n[nH]2)cc1 | 42.3% (inactive)
12 | CCN1CCN(c2cc(=O)n(C3CCCCC3)c(=O)[nH]2)CC1 | -14.2% (inactive)
13 | COc1cc(-c2csc(C)n2)ccc1O | -29.1% (inactive)
14 | CCOc1ccc2nc(NCCNC(=O)C3CC3)c(C)cc2c1 | -13.7% (inactive)
15 | NS(=O)(=O)c1ccc(NC=C2C(=O)OC3(CCCCC3)OC2=O)cc1 | 6.2% (inactive)
16 | COc1ccc(NC(=O)CS(=O)CC(=O)Nc2cc(Cl)ccc2OC)cc1 (stereo unspecified) | -12.2% (inactive)
17 | Cc1ccc(C)c(S(=O)(=O)c2c(N)n(/N=C/c3ccco3)c3nc4ccccc4nc23)c1 | 33.6% (inactive)
18 | CCOc1cc2[nH]c(=S)n(CC3CCCN3CC)c(=O)c2cc1OCC (stereo unspecified) | 4.2% (inactive)
19 | CCN(CC)CCCN1C(=O)C(=O)/C(=C(/O)c2ccc(OC)c(Cl)c2)C1c1ccco1 (stereo unspecified) | 4.6% (inactive)
20 | CC(=O)c1sc(NC(=O)C=C(C)C)nc1C | 1.3% (inactive)
21 | COc1ccc(-c2nc(C#N)c(NCCCN3CCOCC3)o2)cc1 | -6.6% (inactive)
22 | CCCCN(CCCC)S(=O)(=O)c1ccc(C(=O)Nc2nnc(CSC)o2)cc1 | 73.1% (active)

Row | SMILES | cytotoxicity
23 | CC1Cc2nc(SCC(=O)N3CCc4ccccc43)n(C)c(=O)c2S1 (stereo unspecified) | -19.6% (inactive)
24 | Cc1cc(C)nc(-n2nc(C)cc2NC(=O)CN2CCc3ccccc3C2)n1 | 19.1% (inactive)
25 | O=C1NC(c2cccs2)Nc2ccccc21 (stereo unspecified) | 5% (inactive)
26 | NC1=NC2(CCC(c3ccccc3)CC2)n2c(nc3ccccc32)N1 (stereo unspecified) | 77.1% (active)
27 | CCn1c(SCC(=O)Nc2cccc(C)c2)nc2c(c1=O)SC(C)C2 (stereo unspecified) | 3.7% (inactive)
28 | CCn1c(SC/C=C/c2ccccc2)nnc1-c1cnccn1 | -18.9% (inactive)
29 | O=C(c1ccc(Cn2cc(Cl)cn2)cc1)N1CCN(c2ccccc2)CC1 | 12.3% (inactive)
30 | Cc1nc(NC(=O)c2cc3c(s2)CCCCC3)sc1C(=O)N(C)C | -7% (inactive)
31 | CCCC(=O)Nc1nnc(-c2ccc(Cl)s2)o1 | 1.2% (inactive)
32 | COc1ccc(CNC(=O)c2csnn2)cc1 | -14.5% (inactive)
33 | CCOC(=O)N1CCN(S(=O)(=O)c2ccc(C(=O)Nc3nc4ccc(F)cc4s3)cc2)CC1 | -8% (inactive)
34 | C(=C\c1ccccc1)/CSc1nnc(-c2ccccn2)n1Cc1ccco1 | 33.9% (inactive)
35 | O=C(Nc1ccc(-c2noc(CCc3ccccc3)n2)cc1)c1ccco1 | 6.6% (inactive)
36 | Cc1ccc2occ(CN3CCN(c4ccccc4)CC3)c(=O)c2c1 | -17% (inactive)
37 | CN(C)c1ccc(-c2nn3c(-c4ccc(Cl)cc4Cl)nnc3s2)cc1 | 60.2% (active)
38 | CC(C)C1Cc2c(sc3c2c(=O)n(Cc2ccccc2)c2nncn32)CO1 (stereo unspecified) | 7.1% (inactive)
39 | Cn1c(N)c(C(=O)CSc2nc3ccccc3n2-c2ccccc2)c(=O)n(C)c1=O | 106% (active)
40 | CNc1oc(-c2ccccc2Cl)nc1C#N | -3.8% (inactive)
41 | CCS(=O)(=O)C(=C(Nc1ccc(OC)cc1)Nc1ccc(OC)cc1)S(=O)(=O)CC | -21.8% (inactive)
42 | Cc1cc(=O)n2[nH]c(C)c(-c3ccccc3)c2n1 | -5% (inactive)
43 | Fc1ccc(Br)cc1C1C=C(c2cccnc2)Nc2ncnn21 (stereo unspecified) | 16.3% (inactive)
44 | CCc1c(C)nc(Nc2nc(C)c3cc(OC)ccc3n2)[nH]c1=O | 56.1% (active)

Row | SMILES | cytotoxicity
45 | CCn1c(Cc2ccc(OC)cc2)nnc1SCC(=O)Nc1nc2ccccc2s1 | -6% (inactive)
46 | COc1ccc(CNc2nc3c(c(=O)[nH]c(=O)n3C)n2Cc2ccccc2C)cc1 | -5.5% (inactive)
47 | Cc1[nH]c(=O)[nH]c(=O)c1NS(=O)(=O)c1ccc2c(c1)CCCC2 | 10.1% (inactive)
48 | O=c1cc(-c2ccccc2)[nH]c2nc3ccccc3n12 | 34.3% (inactive)
49 | Clc1ccc(Cn2ncc3c(NCc4ccco4)ncnc32)c(Cl)c1 | 51.5% (active)
50 | CCCC(c1nnnn1Cc1ccc(F)cc1)N1CCN(C2CCCCC2)CC1 (stereo unspecified) | 10.8% (inactive)
51 | Nc1c(S(=O)(=O)c2cccc(Cl)c2)c2nc3ccccc3nc2n1/N=C/c1ccc(O)c(O)c1 | 117% (active)
52 | CCOCCSC1=C(C#N)C(c2cccs2)C(C(C)=O)=C(C)N1 (stereo unspecified) | 4.5% (inactive)
53 | CN1CCN(Cc2nc3c(c(=O)[nH]c(=O)n3C)n2Cc2c(F)cccc2Cl)CC1 | -13.5% (inactive)
54 | O=C1c2oc3ccccc3c(=O)c2C(c2cccc(O)c2)N1CCCN1CCOCC1 (stereo unspecified) | -13.7% (inactive)
55 | Cc1cc2cc(CNC(=O)c3ccc(Br)o3)ccc2n1C | -1.5% (inactive)
56 | O=C(O)C1CCC(CNCc2cccnc2)CC1 (stereo unspecified) | -8.3% (inactive)
57 | CC(=O)Oc1cc2c(C(C)=O)coc2c2ccccc12 | 4.5% (inactive)
58 | C1CCC(c2nn3c(-c4n[nH]c5c4CCC5)nnc3s2)CC1 | 2.9% (inactive)
59 | Cc1nc(SCc2ccccc2)c(C(F)(F)F)c(=O)[nH]1 | 2.3% (inactive)
60 | CN(C)CCCNC(=O)Cc1ccc(Br)cc1 | -3.8% (inactive)
61 | COc1cc(OC)cc(C(=O)Nc2ccc(-c3nc4ccccc4o3)cc2)c1 | 74.2% (active)
62 | CC(=O)Oc1c(S(=O)(=O)c2ccc(C)cc2)c(C)nn1C(C)(C)C | 12.6% (inactive)
63 | COC(=O)c1cccc(S(=O)(=O)N(Cc2ccco2)Cc2cc3ccc(OC)cc3[nH]c2=O)c1 | -2.3% (inactive)
64 | CCC(C)NC(=O)c1c(N)n(/N=C/c2cccnc2)c2nc3ccccc3nc12 (stereo unspecified) | 41.4% (inactive)
65 | Cc1cc(C)nc(NCCCc2ccccc2)n1 | -5.9% (inactive)
66 | CCOc1ccc(OCC)c(S(=O)(=O)N2CCCCC2C)c1 (stereo unspecified) | -8.3% (inactive)

Row | SMILES | cytotoxicity
67 | O=S(=O)(c1cccc2nsnc12)N1CCN(c2ncccn2)CC1 | -8.5% (inactive)
68 | CCCCCCOC(=O)C(C#N)c1nc2ccccc2nc1N1CCCCC1 (stereo unspecified) | -47.4% (inactive)
69 | CS(=O)(=O)N1CCC(C(=O)NCc2ccc(F)cc2Cl)CC1 | -2.6% (inactive)
70 | COC(=O)CN1C(=O)C(O)(CC(=O)c2ccc(C)cc2)c2ccccc21 (stereo unspecified) | -28.9% (inactive)
71 | Cc1cccc(N(CC(=O)NC2CCCC2)C(=O)CS(=O)CC(=O)Nc2ccc3c(c2)OCO3)c1 (stereo unspecified) | 0.1% (inactive)
72 | CCCN(CCC)S(=O)(=O)c1ccc(C(=O)Nc2nnc(-c3cccc(OC)c3)o2)cc1 | 66.4% (active)
73 | C=CCn1c(N)c(C(=O)Nc2ccccc2)c2nc3ccccc3nc21 | 66.5% (active)
74 | CCOc1ccc(N2C(=O)C3CCCN3C2=O)cc1 (stereo unspecified) | 3.6% (inactive)
75 | O=C(Cc1c(O)c2ccccc2[nH]c1=O)NCc1cccc(F)c1 | 2.7% (inactive)
76 | CCOc1ccccc1NC(=O)Cn1nnc(C(=O)NCc2ccco2)c1N | 63% (active)
77 | Cc1occc1C(=O)Nc1cccc(C(=O)NCc2ccccc2)c1 | -18% (inactive)
78 | CCC(C)NC(=O)C1c2cc(OC)c(OC)cc2C(=O)N(C)C1c1ccc(OC)cc1 (stereo unspecified) | -7.8% (inactive)
79 | CCOC(=O)C1=C(C)NC2=C(C(=O)CCC2)C1c1ccc(N(C)C)cc1 (stereo unspecified) | 1.2% (inactive)
80 | CN1CCN(CC(=O)N(Cc2c(C#N)c3ccccc3n2C)c2ccccc2)CC1 | 2.3% (inactive)
81 | COc1nc(Nc2nc3ccccc3c(=O)[nH]2)nc2ccc(C)cc12 | 86.7% (active)
82 | COc1ccc(Cn2c(C)ccc2C)cc1 | -2% (inactive)
83 | O=C1Cc2ccccc2C(=O)N1CCc1ccccc1 | -14.2% (inactive)
84 | CCCS(=O)(=O)N1CCCC(C(=O)N2CCC(Cc3ccccc3)CC2)C1 (stereo unspecified) | 0.4% (inactive)
85 | c1ccc(-n2nnnc2Oc2cccc3cccnc23)cc1 | 19.3% (inactive)
86 | CCOC(=O)c1ccc(NC(=O)N2CCN(S(C)(=O)=O)CC2)cc1 | -1.4% (inactive)
87 | CC1(C)Cc2c(c(N3CCCC3)nc3sc4c(N5CCN(CCO)CC5)ncnc4c23)CO1 | 60.5% (active)
88 | Cc1ccc2[nH]c3c(N4CCCCCC4)ncnc3c2c1 | 23.7% (inactive)

Row | SMILES | cytotoxicity
89 | COc1cccc(C(=O)Nc2ccc(C)cc2)c1 | -1.9% (inactive)
90 | Cc1ccc(NC(=O)c2cnn(-c3ccccc3)c2NC(=O)c2ccco2)cc1C | 1.7% (inactive)
91 | O=C(Nc1nc2c(s1)CCc1ccccc1-2)c1ccco1 | 15.6% (inactive)
92 | CC(=O)c1ccc(C(=O)Nc2nnc(-c3ccc(Cl)cc3)o2)cc1 | 66.8% (active)
93 | Cc1nc2ccc(S(=O)(=O)NCC(=O)N3CCC(C)CC3)cc2s1 | -1% (inactive)
94 | CC(C)(C)NC(=O)CSc1nnc(C2CC2)n1Cc1ccccc1 | -7.8% (inactive)
95 | Cc1c(/C=N/n2cnnc2)c2ccccc2n1CCOc1ccc(Cl)cc1 | 15.9% (inactive)
96 | N#CCSc1n[nH]c2nc3c(c(=O)n12)C1(CCCC1)Cc1ccccc1-3 | 54.9% (active)
97 | N#Cc1c(SCc2ccccc2)nc(N2CCOCC2)c2c1CCCC2 | 8.3% (inactive)
98 | O=C(Nc1ccc2c(c1)OCO2)C1CC(c2ccccc2Cl)=NO1 (stereo unspecified) | 5.2% (inactive)
99 | COc1ccc2nc(NC(=O)Cc3ccc(OC)c(S(=O)(=O)N4CCOCC4)c3)sc2c1 | 13.1% (inactive)
100 | CCOCCCN(Cc1cc2cc(C)cc(C)c2[nH]c1=O)C(=O)N(CC)CC | -8.9% (inactive)
101 | CC1=CC(C)(C)N(C(=O)c2ccc(F)cc2)c2cc3c(cc21)OCO3 | -5.1% (inactive)
102 | Cc1ccc(N2C(N)=NC(N)=NC23CCCC3)c(C)c1 | -2.3% (inactive)
103 | CC(C)c1ccc(-c2nc(N3CCCCC3)[nH]c(=O)c2C#N)cc1 | 24.7% (inactive)
104 | CCOC(=O)Nc1ccc(S(=O)(=O)Nn2cnnc2)cc1 | -3.3% (inactive)
105 | CCCCOC(=O)C(C)Nc1n[nH]c(=O)[nH]c1=O (stereo unspecified) | 8.9% (inactive)
106 | O=C(CN1CCN(CCOCCO)CC1)N1c2ccccc2Sc2ccc(Cl)cc21 | -24.7% (inactive)

— PubChem BioAssay AID430 (Sanford-Burnham Center for Chemical Genomics, 2006)
